Screening data from PubChem BioAssay.
ADAM10 inh: human ADAM10 inhibitors, primary screen, biochemical, QFRET, HTS; Disintegrin and metalloproteinase domain-containing protein 10 (Homo sapiens), O14672; AID 720582, 2013; hit rate 0.62% among 370,000; recombinant ADAM10, EDANS/DABCYL FRET peptide cleavage, 3 h; inhibition, % at 7 µM;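 active means inhibition above a per-campaign cutoff equal to the mean of compounds falling between control-based bounds plus 3 SD, cut at about 20% in these data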;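 further: 0% = DMSO wells while the 100% control is not disclosed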
proKLK7 act: proKLK7 zymogen activators, primary screen, biochemical, fluorescence intensity; activation, % at 7 µM; AID 652039, 2013; hit rate 0.9% among 370,000; purified proKLK7, EDANS-DABCYL substrate fluorescence; 100% is mature enzyme control, 0% vehicle;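 active means activation above the mean of all tested compounds plus 3 SD, computed per campaign excluding outliers beyond control limits, cut at about 13% in these data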
V-ATPase pHluor: regulators of yeast V-ATPase proton pumping, primary screen, pHLuorin cytosolic pH fluorescence | S. cerevisiae | hit rate 0.37% among 350,000 | response, % at 10 µM | AID 504577, 2011; in the data active means response mostly above about 7.3%, no sharp cut-off; inactive means mostly below about 5.4%; further: actives read high
ADAM17 inh: ADAM17 inhibitors, primary screen, biochemical, QFRET. inhibition, % at 6.95 µM. recombinant ADAM17, EDANS/DABCYL FRET peptide cleavage. hit rate 0.83% among 370,000;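 active means inhibition above the mean of compounds lying between control limits plus 3 SD, set per campaign, cut at about 8.5% in these data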;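 further: 0% = DMSO-only wells as the low control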
Target sequence (P78536 215-824 limits assumed): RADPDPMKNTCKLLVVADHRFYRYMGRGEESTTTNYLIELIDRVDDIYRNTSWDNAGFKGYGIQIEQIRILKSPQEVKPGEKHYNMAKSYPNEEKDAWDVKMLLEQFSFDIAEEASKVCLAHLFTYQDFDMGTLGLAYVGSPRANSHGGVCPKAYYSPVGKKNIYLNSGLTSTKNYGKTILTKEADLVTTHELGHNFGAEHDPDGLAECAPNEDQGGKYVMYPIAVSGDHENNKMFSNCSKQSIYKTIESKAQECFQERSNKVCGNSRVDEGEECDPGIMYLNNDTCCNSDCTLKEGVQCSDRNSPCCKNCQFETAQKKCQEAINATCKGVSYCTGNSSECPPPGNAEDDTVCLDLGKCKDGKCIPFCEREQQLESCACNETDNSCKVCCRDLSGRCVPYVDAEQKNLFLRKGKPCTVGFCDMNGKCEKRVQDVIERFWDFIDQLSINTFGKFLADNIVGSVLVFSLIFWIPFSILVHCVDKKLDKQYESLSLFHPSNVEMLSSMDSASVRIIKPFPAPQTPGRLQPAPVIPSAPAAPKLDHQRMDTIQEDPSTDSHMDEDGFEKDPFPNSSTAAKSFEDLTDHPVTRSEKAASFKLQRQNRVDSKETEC
ADAM10 counter: ADAM10 inhibitors, counter-screen for ADAM17 exosite inhibitor project, biochemical, FRET, human ADAM10. shares compounds with ADAM17 inh. recombinant ADAM10, EDANS/DABCYL FRET peptide cleavage, 3 h. inhibition, % at 6.95 µM. hit rate 47% among 2,900. AID 743256, 2014;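 active means mean inhibition over the triplicate runs exceeds the activity threshold set in the earlier primary screen, cut at about 20% in these data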;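 further: 0% = DMSO wells and 100% = marimastat wells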
ADAM17 confirm: ADAM17 inhibitors, hit retest, confirmation, biochemical, QFRET peptide cleavage; shares compounds with ADAM17 inh; recombinant ADAM17, EDANS/DABCYL QFRET peptide cleavage; inhibition, % at 6.95 µM; hit rate 65% among 2,900;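 active means mean inhibition across replicates above the hit cutoff set in the primary screen, cut at about 8.5% in these data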;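 further: 0% = DMSO wells and 100% = marimastat wells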
* hit, by the source's call; x = no result given. The list is not random: actives were taken first. Their share in the collection is about 2.3%.

SMILES	ADAM10 inh	proKLK7 act	V-ATPase pHluor	ADAM17 inh	ADAM10 counter	ADAM17 confirm
CC(C)=CCc1cc([C@@H]2COc3c(ccc4c3C=CC(C)(C)O4)C2)c(O)cc1O	13	0	0	13*	13	8
N#Cc1ccccc1CSc1ccccn1	12	1	-3	9.1*	-8	0
CCOC(=O)c1cnc2ccc(OCC)cc2c1N(C)Cc1ccccc1	7	-1	0	9.4*	24*	15*
Cc1ccc(S(=O)(=O)N2C[C@H]3n4c(=O)ccc(=O)n4C[C@H](OC(=O)NCc4ccccc4)[C@@]3(O)C2)cc1	-13	1	2	-6	x	x
Nc1cc(-c2ccc(Cl)cc2)nn1S(=O)(=O)c1cccc2nsnc12	1	-1	3	6	x	x
COc1ccc(-c2csc(NC(=O)C3COc4ccccc4O3)n2)cc1OC (stereo not given)	11	0	3	8.9*	15	10*
COC(=O)C1=C(C)N(Cc2cccc(C(F)(F)F)c2)C(=NCC2CC2)NC1c1cccc(Cl)c1 (stereo not given)	-2	0	x	-3	x	x
C[C@@H]1CN(S(=O)(=O)C(C)(C)C)[C@H](CCO)/C1=C\CCO	-8	0	x	-2	x	x
COc1cc2c3c(c1)C1(C(=O)N3C(C)(C)C=C2C)C(C#N)=C(N)Oc2cc(O)ccc21 (stereo not given)	15	0	-5	2	x	x
CCN(C[C@H]1N[C@@](C)(C(=O)OC)[C@H]2C(=O)N(Cc3ccccc3)C(=O)[C@@H]12)S(=O)(=O)c1ccc(C(C)(C)C)cc1	15	0	1	9.4*	21*	13*
Cc1ccc(NC(=O)COC(=O)c2ccccc2Cl)cc1S(=O)(=O)N(C)C	15	0	2	1	x	x
Cc1c([N+](=O)[O-])cnc(Sc2ccccc2)c1[N+](=O)[O-]	4	0	-1	10*	5	3
CCCC1=Nc2cc(C(=O)NCCCOCC)ccc2Sc2ccccc21	7	0	-3	0	x	x
O=C(Nc1ccc2c(c1)CCC2)c1cccc(S(=O)(=O)N2CCN(c3ccccc3)CC2)c1	16	-1	5	9.1*	20*	15*
COC(=O)[C@]12C[C@H](CC(=O)NCc3ccc(OC)c(OC)c3)C(=O)N(CCC3=CCCCC3)C1=C[C@H](C(C)(C)C)O[C@@H]2C	11	0	x	3	x	x
CCCCCC(=O)N1C[C@H](n2cc(COC(=O)c3ccccc3)nn2)[C@@H](O)C[C@@H]1c1ccc(C)cc1	16	0	-1	9.8*	33*	17*
Cc1cc(O)c(C(=O)/C=C/c2ccc(Cl)cc2)c(=O)o1	-15	-1	3	-11	x	x
Cc1ccc(-n2nnnc2CNC(=O)C2CC(=O)N(c3ccccc3)C2)cc1C (stereo not given)	2	0	-4	9.4*	1	4
CCN(c1ccccc1)S(=O)(=O)c1ccc(N2CCN(c3ccc(OC)cc3)CC2)nc1	4	0	-1	1	x	x
COc1ccc2c3c([nH]c2c1)C1CC2C(CC(O)C(OC)C2CO)CN1CC3 (stereo not given)	-196	0	5	-50	x	x
COc1ccc(N2CCN(C(=O)CN(c3cccc(Br)c3)S(C)(=O)=O)CC2)cc1	8	0	-1	14*	4	-1
COCC(C)n1c(SCC(=O)NC(=O)NCc2ccccc2)nc2ccccc2c1=O (stereo not given)	12	0	6	10*	15	7
Cc1ccc(Cn2c(C(CO)Nc3nc(-c4ccc(Cl)c([N+](=O)[O-])c4)cs3)nc3ccccc32)cc1 (stereo not given)	20	0	0	17*	16	9.7*
COc1ccc(NC(=O)CCCNS(=O)(=O)c2ccc3[nH]c(=O)oc3c2)cc1OC	-6	0	x	-4	x	x
Cc1cc(N2CCCC2=O)cc(C)c1S(=O)(=O)NCCOc1ccc(C(C)(C)C)cc1	16	-1	-6	11*	8	6
SMILES	ADAM10 inh	proKLK7 act	V-ATPase pHluor	ADAM17 inh	ADAM10 counter	ADAM17 confirm
COC(=O)c1ccc(CNC(=O)COC(=O)C23CC4CC(CC(C4)C2)C3)cc1	10	0	1	8.7*	9	3
CC(=O)c1cccc(-c2ccnc3c2CC(C(=O)Nc2cccc(Oc4ccccc4)c2)O3)c1 (stereo not given)	18	1	x	9.4*	25*	9.9*
COC(=O)c1cc(=O)cc(C(=O)OC)o1	9	0	0	8.7*	-11	-1
Cc1ccc(-c2nc(C3CCCN(S(=O)(=O)c4ccccc4)C3)no2)cc1 (stereo not given)	9	0	x	5	x	x
CCOC(=O)N1CCN(C(=O)C[C@H]2C[C@@]3(C(=O)OC)C(=C[C@H](C(C)C)O[C@@H]3C3CC3)N(Cc3ccc(Cl)cc3Cl)C2=O)CC1	6	1	x	9.2*	18	12*
O=c1[nH]cnc2nn(C3OC(CO)C(O)C3O)nc12 (stereo not given)	-7	-1	x	-2	x	x
CC1(C(=O)Nc2ccc(Cl)c(Cl)c2)CCN1C(=O)C1CCCCC1 (stereo not given)	-1	0	x	10*	9	9.9*
Nn1c(SCC(=O)Nc2cccc3ccccc23)nnc1-c1cc(-c2ccccc2)n[nH]1	-6	1	x	-1	x	x
CCOC(=O)C1=CCN(S(=O)(=O)c2ccc(C)cc2)C1c1cccs1 (stereo not given)	17	0	x	11*	6	7
CCCCS(=O)(=O)NCC1CCN(C(=O)C(=O)c2cc3ccccc3o2)CC1	-4	1	x	-3	x	x
CCC[C@H]1[C@@H](OC(=O)NCc2ccco2)CC[C@@]23CCCN2C(=O)CCC[C@@H]13	-2	x	x	-7	x	x
COc1ccc(CN(C(=O)c2nsc(Cl)c2Cl)C(C(=O)NC2CCCC2)c2ccc(C)cc2)cc1 (stereo not given)	13	-1	0	10*	14	14*
